Measurements taken from PubChem BioAssay.
The source made the active and inactive calls. Unless noted, no rule for the calls is given here.

What was measured:
[1] = anti-His antibody binders, primary screen, artefact control for SMM control protein annotation, biochemical, small-molecule microarray, 635 nm fluorescence (AID 1128); conditions: anti-His Alexa647 antibody binding, higher = more signal;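 also: score merges feature fluorescence with signal-to-noise for each printed compound spot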
[2] = system: Human papillomavirus type 1a E7 protein (residues 1-88); experiment: HPV1a E7 small-molecule binders, primary screen, biochemical, small-molecule microarray, residues 1-88, 635 nm (AID 1129); conditions: small-molecule microarray binding, fluorescence 635 nm; higher = more signal
[3] = biological target: Focal adhesion kinase 1 (Homo sapiens) (UniProt Q05397); experiment: small-molecule microarray binders of FAK, primary screen, biochemical, 635/667 nm fluorescence, BSA, DTT (AID 1130); conditions: PTK2 binding, 635 nm fluorescence, higher = more signal;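 also: composite of spot emission at 667 nm and signal to noise over triplicate slides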
[4] = system: Fibrinogen (Alexa647-labelled); experiment: fibrinogen binders on compound microarrays, profiling panel, artefact control for SMM control-protein annotation, biochemical, small-molecule microarray, 635/667 nm fluorescence (AID 1131); conditions: fibrinogen-A647 binding fluorescence, higher = more signal;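 also: z-score merges 667 nm fluorescence with per-spot signal-to-noise over triplicate slides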
[5] = biological target: Follistatin (Homo sapiens) (UniProt P19883); experiment: follistatin binders on small-molecule microarrays, primary screen, biochemical, small-molecule microarray, 635/667 nm fluorescence (AID 1132); conditions: FST binding, 635 nm fluorescence, higher = more signal
[6] = biological target: Fibroblast growth factor 2 (Homo sapiens) (UniProt P09038); experiment: FGF2 binders on small-molecule microarrays, primary screen, biochemical, small-molecule microarray, 635/667 nm fluorescence (AID 1133); conditions: small-molecule microarray binding, FGF2, fluorescence 635/667; higher = more signal
[7] = mitochondrial membrane potential change in A549 cells, profiling panel, cell-based, JC-1 fluorescence, basal, 24 h, 100 nL (AID 1138); conditions: higher = more signal;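 also: A549 lung adenocarcinoma cells under basal conditions with no added stimulus; test concentration not given here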
Lefty1 = Lefty1 binders on small-molecule microarrays, primary screen, biochemical, small-molecule microarray, 635/667 nm fluorescence (AID 1139); conditions: small-molecule microarray binding, fluorescence 635/667; higher = more signal
[8] = system: wheat germ agglutinin (Triticum aestivum), Alexa647-labelled; experiment: wheat germ agglutinin binders on compound microarrays, profiling panel, artefact control for SMM control-protein annotation, biochemical, small-molecule microarray, 635/667 nm fluorescence (AID 1140); conditions: WGA-A647 binding, 635 nm fluorescence, higher = more signal;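 also: score merges 667 nm feature emission with signal to noise over triplicate slides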
[9] = biological target: Luciferin 4-monooxygenase (Photinus pyralis) (UniProt P08659); experiment: firefly luciferase enzyme inhibitors, primary screen, biochemical, luminescence, purified enzyme, 2006 set (AID 1141); conditions: SteadyGlo luminescence, 30 min, higher = more signal, called active from +8 up or from −8 down;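 also: cell-free assay with purified firefly luciferase at 100 ng per well in PBS; test concentration not given here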
[10] = system: Wnt5a (protein binding on small-molecule microarray); experiment: Wnt5a binders on small-molecule microarray, primary screen, biophysical, 635/667 nm fluorescence (AID 1142); conditions: 635 nm fluorescence, higher = more signal;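 also: fluorescence read at 667 nm with signal to noise per printed feature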
[11] = cell viability in Huh7 cells, primary screen, cytotoxicity control for HCV replication inhibitor project, CellTiter-Glo luminescence, basal, 48 h (AID 1143); conditions: Huh7 HCV replicon, higher = more signal, called active from +8 up or from −8 down;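 also: Huh7 hepatoma cells carrying a hepatitis C replication reporter with no stimulus; test concentration not given here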
[12] = P. aeruginosa biofilm formation inhibitors, primary screen, PAO1 strain, BacTiter-Glo luminescence, LB-PBS (AID 1144); conditions: 12 h, higher = more signal
[13] = CREB reporter modulators without forskolin, primary screen, cell-based, PC12, CRE-LacZ reporter, unstimulated (AID 1145); conditions: no forskolin, luminescence, 4.5 h, higher = more signal, called active from +8 up or from −8 down
[14] = CREB reporter modulators under forskolin, primary screen, cell-based, PC12, CRE-LacZ reporter, forskolin-stimulated (AID 1146); conditions: luminescence, 4.5 h, higher = more signal, called active from +8 up or from −8 down;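 also: PC12 cells with 6xCRE LacZ reporter stimulated by forskolin 10 µM; beta-galactosidase reporter signal reflecting CREB driven transcription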
[15] = biological target: Streptavidin (Streptomyces avidinii) (UniProt P22629); experiment: streptavidin binders on small-molecule microarray, primary screen, artefact control for SMM compound annotation, biophysical, 635/667 nm fluorescence (AID 1147); conditions: streptavidin binding, higher = more signal;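 also: signal reflects streptavidin binding to arrayed compounds as a control protein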
[16] = small-molecule binders of probe aInhba, primary screen, biochemical, small-molecule microarray, 635/667 nm fluorescence (AID 1148); conditions: higher = more signal;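 also: score merges 667nm spot fluorescence with signal-to-noise for antibody binding to printed compounds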
Torsin-1A (Homo sapiens) [17] = biological target: Torsin-1A (Homo sapiens) (UniProt O14656); experiment: torsin A binders from cell lysate, primary screen, small-molecule microarray, wild-type, 635/667 nm (AID 1149); conditions: COS7 hTOR1A-WT lysate, 635 nm fluorescence, higher = more signal
Torsin-1A (Homo sapiens) [18] = biological target: Torsin-1A (Homo sapiens) (UniProt O14656); experiment: small-molecule binders of mutant TOR1A in lysate, primary screen, cell lysate, small-molecule microarray, COS7 lysate, 635/667 nm fluorescence (AID 1150); conditions: COS7 hTOR1A mutant lysate, 635 nm fluorescence, higher = more signal;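 also: score pools 667 nm emission and signal to noise measuring lysate protein binding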
[19] = system: Sonic hedgehog protein (Shh); experiment: small-molecule binders of Shh protein, primary screen, biochemical, small-molecule microarray, 635/667 nm fluorescence (AID 1151); conditions: small-molecule microarray binding, 635 nm fluorescence; higher = more signal;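 also: Shh protein binding to compounds spotted on small-molecule microarray slides; score combines spot fluorescence intensity with signal-to-noise across triplicate slides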

Sequence of Streptavidin (Streptomyces avidinii) (P22629 whole entry, looked up): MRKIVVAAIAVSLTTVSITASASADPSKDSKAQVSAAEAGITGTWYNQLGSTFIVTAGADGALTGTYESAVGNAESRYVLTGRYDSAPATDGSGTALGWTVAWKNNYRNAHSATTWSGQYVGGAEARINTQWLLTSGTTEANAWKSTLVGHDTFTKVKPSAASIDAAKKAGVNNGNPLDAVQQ
Sequence of Fibroblast growth factor 2 (Homo sapiens) (P09038 whole entry, looked up): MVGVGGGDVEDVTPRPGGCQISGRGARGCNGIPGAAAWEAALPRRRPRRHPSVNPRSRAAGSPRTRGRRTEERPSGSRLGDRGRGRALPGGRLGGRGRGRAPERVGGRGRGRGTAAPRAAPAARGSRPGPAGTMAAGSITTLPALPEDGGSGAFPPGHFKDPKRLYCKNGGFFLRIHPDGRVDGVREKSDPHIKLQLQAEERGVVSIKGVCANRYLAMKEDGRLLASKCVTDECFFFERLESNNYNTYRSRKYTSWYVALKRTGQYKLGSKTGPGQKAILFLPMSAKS
Sequence of Torsin-1A (Homo sapiens) (O14656 whole entry, looked up): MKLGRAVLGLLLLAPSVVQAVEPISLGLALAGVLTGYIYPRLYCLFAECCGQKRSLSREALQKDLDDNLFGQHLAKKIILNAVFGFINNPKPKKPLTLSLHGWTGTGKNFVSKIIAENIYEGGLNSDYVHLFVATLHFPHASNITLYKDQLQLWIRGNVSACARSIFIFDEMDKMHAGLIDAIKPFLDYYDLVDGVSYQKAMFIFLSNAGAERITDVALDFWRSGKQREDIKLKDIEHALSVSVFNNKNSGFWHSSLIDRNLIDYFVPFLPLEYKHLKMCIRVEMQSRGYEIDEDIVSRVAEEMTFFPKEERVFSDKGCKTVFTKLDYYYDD
Sequence of Luciferin 4-monooxygenase (Photinus pyralis) (P08659 whole entry, looked up): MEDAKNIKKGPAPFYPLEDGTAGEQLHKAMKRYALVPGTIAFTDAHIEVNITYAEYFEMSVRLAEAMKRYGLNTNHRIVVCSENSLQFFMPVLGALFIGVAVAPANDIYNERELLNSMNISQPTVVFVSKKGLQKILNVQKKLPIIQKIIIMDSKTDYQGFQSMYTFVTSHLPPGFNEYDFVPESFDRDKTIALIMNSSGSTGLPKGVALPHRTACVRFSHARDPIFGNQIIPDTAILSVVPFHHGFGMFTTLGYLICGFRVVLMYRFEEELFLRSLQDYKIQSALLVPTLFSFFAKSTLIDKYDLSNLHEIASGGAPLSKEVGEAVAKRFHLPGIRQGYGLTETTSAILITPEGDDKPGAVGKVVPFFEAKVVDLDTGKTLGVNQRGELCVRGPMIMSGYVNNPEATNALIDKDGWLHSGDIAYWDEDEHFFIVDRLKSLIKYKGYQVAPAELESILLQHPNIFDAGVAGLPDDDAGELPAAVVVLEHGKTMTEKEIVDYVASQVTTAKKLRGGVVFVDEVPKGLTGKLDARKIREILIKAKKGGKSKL
Sequence of Follistatin (Homo sapiens) (P19883 whole entry, looked up): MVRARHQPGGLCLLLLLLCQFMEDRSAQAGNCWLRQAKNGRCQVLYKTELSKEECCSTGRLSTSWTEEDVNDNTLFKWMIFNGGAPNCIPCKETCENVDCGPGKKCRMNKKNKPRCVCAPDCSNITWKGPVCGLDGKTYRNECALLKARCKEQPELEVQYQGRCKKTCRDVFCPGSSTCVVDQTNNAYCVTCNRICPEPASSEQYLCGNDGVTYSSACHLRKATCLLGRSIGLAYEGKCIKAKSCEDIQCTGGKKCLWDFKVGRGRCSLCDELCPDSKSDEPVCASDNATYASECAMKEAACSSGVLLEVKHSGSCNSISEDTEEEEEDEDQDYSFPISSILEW
Sequence of Focal adhesion kinase 1 (Homo sapiens) (Q05397 whole entry, looked up): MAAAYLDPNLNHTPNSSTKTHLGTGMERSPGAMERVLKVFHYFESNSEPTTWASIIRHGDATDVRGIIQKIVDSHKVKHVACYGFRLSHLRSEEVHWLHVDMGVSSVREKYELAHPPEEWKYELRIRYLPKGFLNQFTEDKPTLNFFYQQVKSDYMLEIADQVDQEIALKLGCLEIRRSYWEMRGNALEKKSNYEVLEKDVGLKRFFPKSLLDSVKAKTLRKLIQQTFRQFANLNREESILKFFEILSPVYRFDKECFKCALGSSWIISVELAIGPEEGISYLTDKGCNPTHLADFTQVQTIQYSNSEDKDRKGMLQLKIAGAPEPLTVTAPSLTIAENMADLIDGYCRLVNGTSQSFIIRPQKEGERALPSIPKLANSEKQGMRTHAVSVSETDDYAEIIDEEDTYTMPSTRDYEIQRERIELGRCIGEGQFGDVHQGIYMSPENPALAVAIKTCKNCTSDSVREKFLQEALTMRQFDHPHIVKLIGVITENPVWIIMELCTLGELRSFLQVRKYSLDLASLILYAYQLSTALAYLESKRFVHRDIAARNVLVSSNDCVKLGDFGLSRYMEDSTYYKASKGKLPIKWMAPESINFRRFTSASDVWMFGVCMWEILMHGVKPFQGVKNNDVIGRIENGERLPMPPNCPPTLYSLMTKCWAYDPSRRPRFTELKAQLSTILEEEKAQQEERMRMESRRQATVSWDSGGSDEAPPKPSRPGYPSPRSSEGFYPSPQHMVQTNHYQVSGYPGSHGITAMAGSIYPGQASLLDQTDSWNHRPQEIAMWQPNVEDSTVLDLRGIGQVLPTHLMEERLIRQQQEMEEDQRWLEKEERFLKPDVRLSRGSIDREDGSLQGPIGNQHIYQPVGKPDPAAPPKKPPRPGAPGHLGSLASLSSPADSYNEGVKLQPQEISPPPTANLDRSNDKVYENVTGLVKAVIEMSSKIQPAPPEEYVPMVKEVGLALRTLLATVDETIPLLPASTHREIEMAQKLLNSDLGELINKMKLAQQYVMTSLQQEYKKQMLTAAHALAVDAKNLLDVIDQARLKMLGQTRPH

SMILES	composite z-score [1]	composite z-score [2]	composite z-score [3]	composite z-score [4]	composite z-score [5]	composite z-score [6]	z-score [7]	composite z-score (Lefty1)	composite z-score [8]	z-score [9]	composite z-score [10]	z-score [11]	z-score [12]	z-score [13]	z-score [14]	composite z-score [15]	composite z-score [16]	composite z-score (Torsin-1A (Homo sapiens) [17])	composite z-score (Torsin-1A (Homo sapiens) [18])	composite z-score [19]
C=C[C@H](OC)[C@@H](OC(=O)Nc1ccc(SC)cc1)c1ccc(O)c(F)c1	0.705	0.0378	-0.264	0.756	0.171	0.781	-0.97	-0.0871	0.0251	-3.45 (inactive)	0.418	-0.731 (inactive)	-0.782 (inactive)	5.83 (inactive)	-0.362 (inactive)	-0.174	-0.0695	0.373	0.23	1.6
CC(C)(C)OC(=O)CC[C@]1(C(=O)N2CCCCC2)N=C(c2ccc(OCCCO)cc2)O[C@H]1c1ccccc1	1.81	1.2	0.717	0.985	1.24	1.15	1.98	1.01	1.27	-2.85 (inactive)	0.836	-3.16 (inactive)	0.418 (inactive)	1.55 (inactive)	-1.85 (inactive)	2.08	-0.0112	1.68	1.04	1.19
C#CCCCON=C1C[C@@H](O)[C@@H](O)[C@@H]2[C@@H]3C(=O)N(Cc4ccc5c(c4)OCO5)C(=O)[C@@H]3CC[C@@H]12	2.73	0.226	-0.0967	0.903	0.669	0.0999	0.505	0.847	1.14	0.76 (inactive)	-0.323	-0.209 (inactive)	1.86 (inactive)	-0.56 (inactive)	-0.157 (inactive)	0.571	-0.0245	-0.345	-0.151	0.9
CN1C(=O)C2C=CC(C(O)C3CC=CCC3)N(Nc3ccccc3)C2C1=O (stereo not given)	0.674	1.14	-0.198	0.678	1.28	0.769	0.883	1.29	1.24	0.864 (inactive)	0.521	0.758 (inactive)	-0.269 (inactive)	-0.333 (inactive)	0.0874 (inactive)	0.505	0.208	0.664	1.06	1.57
COc1ccc(C(=O)Nc2ccc(CN3C(=O)[C@]4(O[C@H](CCn5cc(CCO)nn5)[C@@H]([Si](C)(C)c5ccc(OC)cc5)[C@@H]4C)c4ccccc43)cc2)cc1	0.748	1.13	0.203	0.92	0.867	1.57	1.14	0.426	0.798	-1.26 (inactive)	0.278	-7.86 (inactive)	-0.637 (inactive)	3.37 (inactive)	-1.8 (inactive)	0.863	0.279	0.421	0.638	1.99
